Source: PubChem (National Center for Advancing Translational Sciences (NCATS))
HTT aggregate = mutant huntingtin aggregation inhibition. Potency, µM (highest dose often 46.1 µM), for the others: at the highest dose activity change, negative = inhibition, most hits filed as inhibitors. AID 1688. actives 1.1% (n = 220,000). PC12 HttQ103-GFP aggregates, Acumen cytometry, 40 h; active = well fitted curve in the direction sought with a large enough effect; inconclusive = small, poorly fitted or top-dose-only effect, or another doubt; inactive = no such curve, though single readings can be large; an effect the other way counts as inactive or inconclusive; note: % is set by controls: 0 for no effect and ±100 for the full control effect; nearly all actives have a fitted effect of over 60% in size
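Inducible Q103 Huntingtin exon 1–GFP PC12 line, 1500 cells/well in phenol red free DMEM with 5% equine and 5% calf serum. Tebufenozide 100 nM induced expression; compounds titrated; aggregates quantified by cytometry.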
LMNA splice mod = modulators of lamin A splicing | HeLa LMNA splicing GFP/RFP minigene ratio, 48 h | actives 0.01% (n = 200,000) | Potency, µM (doses to about 46.1 µM), for the others: at the top dose ratio change, negative = inhibition, usual class: inhibitors; active = well fitted inhibition curve with a large enough effect in the signal ratio, with a control signal flat, not every such curve was filed as active; inconclusive = small, poorly fitted or top-dose-only effect, or effect the other way, or a change in a side signal; the % refers to the signal ratio; note: % is set by controls: 0 for no effect and ±100 for the full control effect
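S3 HeLa stable clones carrying a lamin A-EGFP splicing minigene plus DsRed2 were seeded at 600 cells/well in Opti-MEM with 2% FBS, pin-dosed and incubated 48 h at 37°C. Acumen cytometry (488 nm) gave the GFP/RFP total-intensity ratio.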
HTT cytoprotect = Huntington cell model cytoprotection by ATP luminescence. PC12 HTT-Q103 induced, cytoprotection, ATP luminescence, 40 h. Potency, µM (top dose mostly 56.4 µM), without a hit: cytoprotection (ATP increase), usual class: activators. actives 0.14% (n = 230,000); active = well fitted curve in the direction sought with a large enough effect; inconclusive = small, poorly fitted or top-dose-only effect, or another doubt; inactive = no such curve, though single readings can be large; an effect the other way counts as inactive or inconclusive; note: % of control where 0% means no effect; nearly all actives have a fitted effect of over 45% in size
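Compounds added alongside 100 nM tebufenozide, which induces toxic Q103 huntingtin exon 1-GFP in stable PC12 cells; surviving cells quantified by luminescent ATP measurement. Medium: phenol red-free DMEM, 5% equine and 5% calf serum.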
HPGD block = inhibitors of human 15-hydroxyprostaglandin dehydrogenase (HPGD); P15428; purified HPGD, NADH fluorescence kinetic, PGE2 substrate; Potency, µM, for inactives: at the highest dose activity change, negative = inhibition, most hits filed as inhibitors; actives 4.3% (n = 150,000); note: % is set by controls: 0 for no effect and ±100 for the full control effect
Target sequence (P15428 whole entry, looked up): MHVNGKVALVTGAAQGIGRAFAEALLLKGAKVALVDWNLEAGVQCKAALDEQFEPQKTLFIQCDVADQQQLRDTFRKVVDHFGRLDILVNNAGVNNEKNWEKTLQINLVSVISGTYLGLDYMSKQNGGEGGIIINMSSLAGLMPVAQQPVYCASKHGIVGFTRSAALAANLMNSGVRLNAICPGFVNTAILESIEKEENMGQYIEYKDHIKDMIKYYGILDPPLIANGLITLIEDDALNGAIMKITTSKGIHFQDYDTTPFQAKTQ
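NADH formation kinetics: reaction with 30 uM PGE2 and 1 mM NAD+ (final), 20 nM enzyme, Tris-HCl pH 8 with Tween 20, after 15 min compound preincubation at room temperature. Fluorescence change, last versus first of five reads.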
ALDH1A1 block = inhibitors of human aldehyde dehydrogenase 1A1. P00352. actives 7.3% (n = 220,000). Purified ALDH1A1, NADH fluorescence, propionaldehyde substrate. AID 1030. Potency, µM (highest dose often 75.3 µM), without a hit: at the highest dose activity, negative = inhibition, actives largely listed as inhibitors;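 note: plate controls were no enzyme wells and a reference inhibitor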
Numbers without * were called inactive; ? = inconclusive; · = not tested or not shown; [ ] = remark or other dose. Only some compounds are listed: those with a hit (about 8.8% of all), similar ones and a draw of the others. Unless noted, calls come from the whole dose curve; as a rule, active = well fitted inhibition curve with a large enough effect (not every such curve was filed as active); inconclusive = small, poorly fitted or top-dose-only effect, or another doubt; inactive = no such curve, though single readings can be large or run the other way. Potency is the fitted concentration of half-maximal effect.

SMILES	HTT aggregate	LMNA splice mod	HTT cytoprotect	HPGD block	ALDH1A1 block
O=C(/C=C/c1ccc(F)cc1)NC(=S)NNC(=O)c1cnccn1	-23%[9.22 µM]	·	-10%[10 µM]	·	·
NC(=O)C[C@@H](N)C(=O)O	·	·	-13%	·	10%
Cc1ccccc1C(=O)NC(CC(C)C)C(=O)OCC(=O)c1c(N)n(C)c(=O)n(C)c1=O (configuration not stated)	-15%	5%[46 µM]	-24%	·	-2%
O=C(C1CCC(CNc2nc(=S)[nH]c3ccccc23)CC1)N1CCN(c2ccc(F)cc2)CC1 (configuration not stated)	-33%	?	13%	·	14%
Cc1cc(C(=O)N/N=C/c2cc(Cl)cc([N+](=O)[O-])c2O)c2ccccc2n1	16µM*	?	0%[10 µM]	-22%	6%
Cc1cc(C)cc(O)c1	·	·	-4%	-9%	?
CC(C)CCn1c(Sc2nc3ccccc3o2)nc2c1c(=O)[nH]c(=O)n2C	4%	?	-11%[10 µM]	-5%	11µM*
CCc1c(C)sc(NC(=O)Cn2nc(C)c([N+](=O)[O-])c2C)c1C(N)=O	25%[9.22 µM]	10%[46 µM]	4%[10 µM]	·	7.1µM*
O=C(c1ccccc1)N1CCN(c2ccc([N+](=O)[O-])c(NCC3CCCO3)c2)CC1 (configuration not stated)	2%[9.22 µM]	?	-56%	·	13µM*
COc1ccc(CN(C(=O)CNC(=O)c2ccco2)C(C(=O)NC2CCCC2)c2ccco2)cc1 (configuration not stated)	1%	-1%	8%	-1%	0.4µM*
Cn1c(=O)c(Nc2ccc(O)cc2)c2c3c(cccc31)C(=O)c1ccccc1-2	1%	-17%	-18%[10 µM]	25µM*	-2%
Cc1cccc(N2CCN(C(=O)c3ccc(NC(=O)C4CCCO4)cc3)CC2C)c1 (configuration not stated)	-31%	-2%	-5%	-11%	1%
Cc1ccc(-c2noc(CSc3nnnn3C3CCCCC3)n2)cc1	?	-5%	-27%	-13%	14µM*
Oc1c(C(Nc2cccc(C(F)(F)F)c2)c2cccnc2)ccc2cccnc12 (configuration not stated)	?	-11%	11%[10 µM]	-9%	20µM*
N#C/C(=C\c1cn[nH]c1-c1ccc(Cl)cc1)C(=O)NCc1ccccc1	-14%	2%	-22%	?	22µM*
O=[N+]([O-])c1ccccc1/C=C/C=N/n1c(-c2ccccc2)n[nH]c1=S	?	?	·	7.1µM*	?
O=C(O)CSc1nnc(SCc2cccc3ccccc23)s1	13%	4%	-1%	16µM*	?
CSc1ccc(Cl)c(C(=O)NC2CCCC2)c1	4%	12%	-2%	16µM*	9%
COc1ccc(NC2=CC(c3ccc(OC)c(OC)c3)N(c3ccc(OC)cc3)C2=O)cc1 (configuration not stated)	11%	?	·	?	14µM*
CCOC(=O)C1CCCN(C2CC(=O)N(c3ccc(N4C(=O)CC(N5CCCC(C(=O)OCC)C5)C4=O)cc3)C2=O)C1 (configuration not stated)	20%	·	-18%	·	3.2µM*
CCOc1cc(C)c(C(C)C)cc1S(=O)(=O)N1CCOCC1	3%	-10%	4%	-9%	3.5µM*
Cc1oc2ncn(CC(C)C)c(=O)c2c1C(=O)Nc1cc(F)ccc1F	·	-5%[46 µM]	·	·	·
CCN1/C(=C/c2ccc3cccc(C)c3[n+]2CC)Sc2ccccc21	1.1µM*	?	-157%	-1%	?
COc1ccc2[nH]cc(CCNc3ccnc(-c4cccnc4)n3)c2c1	·	?	?	·	9%
O=C(CSCCSCC(=O)c1ccco1)c1ccco1	10%	10%	-3%[10 µM]	?	22µM*
SMILES	HTT aggregate	LMNA splice mod	HTT cytoprotect	HPGD block	ALDH1A1 block
Cc1ccc(CC(=O)N2CCN(C(=O)c3ccco3)CC2)cc1	27%	3%[46 µM]	·	·	?
Cc1cccc(/C=C2/SC(=O)N(Cc3ccccc3)C2=O)n1	-28%	4%	15%	-4%	6.3µM*
CC(=O)Nc1cccc(C(=O)NCc2ccc3c(c2)CCN3C(C)=O)c1	·	17%[46 µM]	·	·	·
COC(=O)c1ccc(-n2nnnc2SC)cc1	?	-4%	4%	13µM*	28µM*
CN(C)c1ccc(-n2cccc2)cc1	-2%[9.22 µM]	·	?	·	·
Cc1c(Cl)sn(-c2ccc(Cl)cc2)c1=O	16%[9.22 µM]	·	-13%	·	1.8µM*
O=C(CC1N=C2c3ccccc3N=C(SCc3ccccc3Cl)N2C1=O)NCCc1ccccc1 (configuration not stated)	·	-16%[46 µM]	·	·	·
CC1CCCCC1NC(=O)CSc1nncs1 (configuration not stated)	-7%	-4%	-17%[10 µM]	22µM*	1%
CN(C)C(=O)c1ccc(-c2nccc(NCc3ccccc3)n2)cc1	·	?	-24%	·	?
COc1ccc(CNc2nc(SCC(=O)NCc3ccco3)nc3ccccc23)cc1	-4%	0%	13%[1.9 µM]	10µM*	?
CCN1CCCc2cc(CN(CCN3CCOCC3)C(=S)Nc3ccc(OC)c(Cl)c3)ccc21	8%	·	·	·	18µM*
COCCNC(=O)CSc1nc2cc3c(cc2c(=O)n1CCCC(=O)NCc1ccc2c(c1)OCO2)OCO3	·	2%[46 µM]	·	·	·
CCn1c(-c2ccccc2)c[nH]c1=S	-7%	5%	4%	-28%	28µM*
CO[C@H]1COC(=O)[C@@H](CCSC)NC(=O)C/C=C\[C@@H](C)[C@H](OC)COC(=O)[C@@H](OCc2ccccc2)/C=C\[C@@H]1C	·	·	-45%[10 µM]	·	-6%[13.5 µM]
CSc1nc2ccc(S(=O)(=O)N3CCCCC3)cc2s1	-14%	-14%	3%	-1%	9%
CCOc1cccc(C(=O)NC(=S)Nc2ccc3c(c2)OCCO3)c1	-6%	·	-34%	·	4µM*
COC(=O)c1ccc2c(c1)C(C)(C)C(/C=C/c1ccccc1O)=[N+]2C	3.5µM*	?	-110%	?	?
O=C(/C=C/c1ccccc1)NCCC1=CCCCC1	-19%	?	10%[10 µM]	28µM*	-1%
CCS(=O)(=O)c1nc(S(=O)(=O)c2ccc(C)cc2)c(NCc2ccccn2)s1	7%	·	-11%	·	?
O=C1CC(N2CCN(c3ccccc3O)CC2)C(=O)N1Cc1ccccc1 (configuration not stated)	23%	·	·	·	?
O=C(/C=C/c1ccc(-c2ccccc2[N+](=O)[O-])o1)c1ccccc1	-5%	-8%	·	-28%	18µM*
CC/C(=N/NC(=O)c1ccccc1)c1ccc(OCCN2CCOCC2)cc1	-6%	4%	·	-23%	10µM*
